High-throughput results (PubChem BioAssay)
Only some compounds are listed: those with a hit (about 2.6% of all), similar ones and a draw of the others.
A549 tox-1 – Nrf2 qHTS screen for inhibitors: counterscreen for cytotoxicity; A549 ARE-Fluc cells, CellTiter-Fluor viability, 18-24 h; Potency, µM (series often up to 46 µM), most hits filed as inhibitors; 390,000 compounds, 0.16% hits; AID 504648, 2011
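A549 ARE_Fluc cells in 5% FBS OPTI-MEM were exposed to compounds in concentration-response for 18-24 h at 37 deg C. Viability was read by CellTiter-Fluor fluorescence (Ex 405/Em 525) after 30 min, before the luciferase read.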
CCT modulator – High-Throughput Screening for Modulators of Cytosolic Chaperonin Activity; AID 651819, 2012; 360,000 compounds, 0.3% hits; activity change, % (test concentration not listed), hits read low; purified chaperonin ATPase assay, HTRF ADP detection, 30 min; in the data active = activity change below about -30%
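We incubate TRiC, 40 or 20 nM final, with library compounds at 76 uM and 10 uM ATP for 30 min at 37 °C. ADP formed is detected with Transcreener HTRF reagents after 30 min at room temperature.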
Nrf2 block – Nrf2 qHTS screen for inhibitors | Potency, µM (series often up to 46 µM), actives largely listed as inhibitors | 360,000 compounds, 2.1% hits | A549 ARE-Fluc reporter, luciferase luminescence, 18-24 h; note: nearly all actives have a fitted effect of over 60% in size
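A549 ARE_Fluc cells, 5000/well, 5% FBS OPTI-MEM; compounds in dose-response, 18-24 h at 37 °C/5% CO2; CellTiter-Fluor viability read (Ex 405/Em 525), then BugLite luciferase luminescence = Nrf2 activity.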
Nrf2 ARE act – qHTS of Nrf2 Activators; AREc32 ARE-luciferase reporter (MCF7-derived line), luminescence, 24 h; Potency, µM (titrated, usually from 46.1 µM), usual class: activators; 410,000 compounds, 0.31% hits; AID 624171, 2012; note: nearly all actives have a fitted effect of over 65% in size
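For detection, Steady-Glo was added and plates sat 30 min at RT; before that, AREc32_Fluc cells grown overnight in OPTI-MEM/5% FBS had been treated with 23 nL compound for 24 hr at 37 deg C.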
TCR activator – Activators of T cell receptors: qHTS campaign; primary human leukocytes, anti-CD3, IL-2 HTRF, 48 h; Potency, µM (top dose mostly 9.22 µM), usual class: activators; 330,000 tested, under 10 active; AID 504894, 2011
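48 hr co-incubation of compounds, a-CD3 beads and primary human leukocytes; IL-2 quantified homogeneously by HTRF with anti-IL-2 K and d2 conjugates.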
A-T KAP1 phos – qHTS Assay for Identifying a Potential Treatment of Ataxia-Telangiectasia | F2112 A-T fibroblasts, KAP-1 phosphorylation AlphaLISA; neocarzinostatin DNA damage 30 min before lysis | Potency, µM (series often up to 57.5 µM), actives largely listed as activators | 320,000 compounds, 0.19% hits; note: nearly all actives have a fitted effect of over 45% in size
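hTERT-immortalized A-T patient fibroblasts (F2112), 500 cells/well in OPTI-MEM, 1% FBS, got compounds for 60 min, then NCS for 30 min at 37C. Lysates were then assayed for phospho-KAP-1 by AlphaLISA (anti-pKAP1 donor, anti-KAP1 acceptor beads), 6 hr at 25C.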
FLuc counter 3 – Nrf2 qHTS screen for inhibitors: Purified Fluc Biochemical Counterscreen for Hit Validation | AID 720522, 2013 | Potency, µM (highest dose often 57.5 µM), most hits filed as inhibitors | 1,400 compounds, 4% hits | purified firefly luciferase, luminescence inhibition | shares compounds with Nrf2 block; note: nearly all actives have a fitted effect of over 65% in size
Target sequence (P08659 whole entry, looked up): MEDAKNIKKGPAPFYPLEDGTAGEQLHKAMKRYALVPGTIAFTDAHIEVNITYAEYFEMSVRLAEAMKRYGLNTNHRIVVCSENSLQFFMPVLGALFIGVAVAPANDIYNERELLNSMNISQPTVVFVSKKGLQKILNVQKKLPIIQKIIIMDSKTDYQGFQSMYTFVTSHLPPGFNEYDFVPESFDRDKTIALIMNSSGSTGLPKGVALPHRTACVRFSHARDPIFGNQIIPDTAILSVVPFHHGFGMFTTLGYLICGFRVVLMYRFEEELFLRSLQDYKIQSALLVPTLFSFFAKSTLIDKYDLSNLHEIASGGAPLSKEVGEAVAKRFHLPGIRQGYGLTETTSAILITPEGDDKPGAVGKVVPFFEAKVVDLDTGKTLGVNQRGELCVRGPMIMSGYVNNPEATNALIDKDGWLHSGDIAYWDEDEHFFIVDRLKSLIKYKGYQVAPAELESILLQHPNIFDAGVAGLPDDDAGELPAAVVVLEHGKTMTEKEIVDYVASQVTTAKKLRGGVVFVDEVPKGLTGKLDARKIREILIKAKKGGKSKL
A549 tox-2 – Nrf2 qHTS screen for inhibitors: A549 ARE-Fluc Cytotoxicity Counterscreen for Hit Validation; shares compounds with Nrf2 block; A549 ARE-Fluc cells, cytotoxicity counterscreen; Potency, µM (doses to about 46.1 µM), hits mostly inhibitors; 1,400 compounds, 2% hits; AID 720523, 2013;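 note: cells exposed to compounds for 18 to 24 hours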
ARE-Fluc inh – Nrf2 qHTS screen for inhibitors: Nrf2 A549 ARE-Fluc Confirmation Assay for Hit Validation; A549 ARE-firefly luciferase reporter, luminescence; 1,400 compounds, 74% hits; AID 720524, 2013; shares compounds with Nrf2 block; Potency, µM (series often up to 46.1 µM), actives largely listed as inhibitors; note: nearly all actives have a fitted effect of over 65% in size
Numbers stand for hits; 0 = inactive; ? = inconclusive; - = no result shown; ! = not active in a repeat. Unless noted, calls come from the whole dose curve; as a rule, active = well fitted curve in the direction sought with a large enough effect; inconclusive = small, poorly fitted or top-dose-only effect, or another doubt; inactive = no such curve, though single readings can be large; an effect the other way counts as inactive or inconclusive.

SMILES	A549 tox-1	CCT modulator	Nrf2 block	Nrf2 ARE act	TCR activator	A-T KAP1 phos	FLuc counter 3	A549 tox-2	ARE-Fluc inh
COC(=O)[C@@H](Cc1ccccc1)N(Cc1ccccc1)S(=O)(=O)N(Cc1ccccc1)[C@H](Cc1ccccc1)C(=O)OC	0	0	?	0	0	0	-	-	-
CN1C(=O)c2ccccc2Sc2ccc(NC(=O)NCc3ccc(Cl)cc3)cc21	0	-	15µM	0	-	-	-	-	-
Nc1c(C(=O)Nc2ccc(Cl)cc2)sc2nc3c(cc12)N1CCC3CC1	0	-	?	0	-	-	-	-	-
CC(=O)OC1CC(OC2C(O)CC(OC3C(O)CC(OC4CCC5(C)C(CCC6C5CCC5(C)C(C7=CC(=O)OC7)CCC65O)C4)OC3C)OC2C)OC(C)C1OC1OC(CO)C(O)C(O)C1O (centres undefined)	?	0	0.037µM	0	0	-	-	-	-
COc1ccc(OC)c(NC(=O)Cn2cc(C(=O)c3ccccc3F)c3ccccc32)c1	0	-	0	0	-	-	-	-	-
NNC(=O)c1nc[nH]c1C(=O)Nc1ccc(Cl)cc1C(=O)c1ccccc1	0	0	0	0	0	0	-	-	-
C#CCCC[C@@H]1OC(=O)CNC(=O)C([C@@H](C)CC)NC(=O)[C@@H]2CCCN2C(=O)C([C@@H](C)CC)OC(=O)[C@H](Cc2ccccc2)N(C)C(=O)[C@H](C(C)C)NC(=O)C1(C)C (some centres undefined)	-	0	-	0	-	-	-	-	-
Cc1cc(NC(=O)c2cc(-c3cccc(Cl)c3)on2)nn1Cc1ccc(Cl)cc1	0	-	2.6µM	0	-	-	0	0	21µM
Cc1ccc(-c2nnc(Nc3ccc(OC(F)(F)Cl)cc3)c3ccccc23)cc1S(=O)(=O)NC(C)(C)CO	0	-	?	0	-	-	-	-	-
COC(=O)c1ccc(N2CCN(C)CC2)c([N+](=O)[O-])c1	0	0	0	0	0	0	-	-	-
CC(=O)c1cn(Cc2ccccc2F)c2ccccc12	0	0	5.8µM	0	0	0	-	-	-
CN1C(=O)c2ccccc2Sc2ccc(C(=O)N3CCC4(CC3)OCCO4)cc21	0	0	0	0	0	0	-	-	-
CCN1/C(=C\C=C\C2=[N+](CC)c3ccccc3C2(C)C)C(C)(C)c2ccccc21	5.17µM	0	0.651µM	0	0	0	-	-	-
CC(Sc1ncnc2sccc12)C(=O)Nc1ccc(S(=O)(=O)N2CCOCC2)cc1 (centres undefined)	0	0	?	0	0	-	-	-	-
CN(Cc1ccccc1)C(=O)c1cccc(NC(=O)Cc2ccc([N+](=O)[O-])cc2)c1	0	0	?	0	0	0	-	-	-
Cc1ccc(NC(=O)C2CCCN2S(=O)(=O)c2ccc3c(c2)CCCC(=O)N3)cc1Cl (centres undefined)	0	-	?	0	-	-	-	-	-
C[C@H]1CCC/C=C/[C@@H]2C[C@H](O)C[C@H]2[C@H](O)/C=C/C(=O)O1	?	0	0.231µM!	0	0	0	0	?	-
CCC(C)C1NC(=O)C(NC(=O)C(CC(C)C)N(C)C(=O)C2CCCN2C(=O)C(C)O)C(C)OC(=O)C(Cc2ccc(OC)cc2)N(C)C(=O)C2CCCN2C(=O)C(CC(C)C)NC(=O)[C@H](C)C(=O)[C@H](C(C)C)OC(=O)CC1O (some centres undefined)	0.037µM	0	0.0073µM	0	0	-	0	?	0.01µM
CCOC(=O)c1ncn2c1CN(C)C(=O)c1cc(F)ccc1-2	0	0	2.1µM	0	0	0	0	0	7.3µM
CCn1c(C)c(C(=O)NCCc2ccccc2)c2cc(OC)ccc21	0	0	0	0	0	0	-	-	-
C[C@H]1CC[C@@H]2[C@@H](C)[C@H]3C(CC4C5CC=C6CC(O[C@@H]7O[C@H](CO)C(O[C@@H]8O[C@@H](C)[C@H](O)[C@@H](O)[C@H]8O)[C@H](O)[C@H]7O[C@@H]7O[C@@H](C)[C@H](O)[C@@H](O)[C@H]7O)CC[C@]6(C)C5CC[C@@]43C)N2C1 (some centres undefined)	0	-	?	-	-	-	-	-	-
CCCCCn1c(=O)c(C(=O)Nc2nc3ccccc3[nH]2)c(O)c2ccccc21	?	0	2.59µM	0	0	0	0	?	6.51µM
CC(=O)OC1CC[C@]2(C#N)[C@H]3CC[C@]4(C)[C@H](C5C=CC(=O)O5)CCC4(O)C3CCC2(O)C1 (some centres undefined)	0	0	5.2µM	0	0	?	0	?	6.5µM
CC12CC(=O)C3C(CCC4CC(=O)C=CC43C)C1CCC2=O (centres undefined)	0	0	3.3µM	0	0	-	0	0	2.6µM
Fc1ccc(N2CCN(c3ncnc4c3nc3n4CCCCC3)CC2)cc1	0	-	8.2µM	0	-	-	-	-	-
CC1OC(OC2CC(O)C3(CO)C4C(O)CC5(C)C(C6=CC(=O)OC6)CCC5(O)C4CCC3(O)C2)C(O)C(O)C1O (centres undefined)	?	0	0.058µM	0	0	-	0	?	0.0326µM
c1ccc(N2CCN(c3ncnc4c3nc3n4CCCCC3)CC2)cc1	0	-	23µM	0	-	-	-	-	-
O=C1NC(=O)C(=Cc2ccccc2OCCOc2ccc([N+](=O)[O-])cc2)C(=O)N1	0	-32	0	0	0	0	-	-	-
CCOc1ccc(CN(CCc2ccc3c(c2)OCO3)Cc2cccc(C)c2)cc1	0	-	0	0	-	-	-	-	-
COc1ccc(CCNC(=O)c2cnc3sc(N4CCCCCC4)nn3c2=O)cc1	0	-	?	0	-	-	-	-	-
